# USP2a block – inhibitors of human ubiquitin-specific protease USP2a. O75604. USP2 core, Ub-CHOP2 coupled fluorogenic reporter, 485/531. Potency, µM (doses to about 38.3 µM), for inactives: top-dose activity change, negative = inhibition, usual class: inhibitors. 330,000 compounds, 0.01% hits. AID 463254;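 also: potency is read from the fitted curve at half-maximal effect; plate controls were DMSO wells for no effect and full inhibition by NEM control for full effect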
#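 USP2 core (10nM final) preincubated 30min RT with compound in 20mM Tris-HCl pH 8.0, 2mM CaCl2, 2mM beta-mercaptoethanol, 0.05% CHAPS; 25nM Ub-CHOP2 plus 25nM reporter substrate added, fluorescence (Ex485/Em531) read after 60min.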
# IL1B secr inh – inflammasome signaling inhibition, IL-1 beta readout. activity change, % at 57.5 µM. 360,000 compounds, 4.7% hits. THP-1 LPS/ATP IL-1B secretion, AlphaLISA, 16 h; hits give low values; in the data active = activity change below about -50%; inconclusive = mostly about -30% to -49%; also: % is scaled to controls: 0 for no effect and ±100 for the full control effect
#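 Secreted IL-1B measured by AlphaLISA bead assay after 16 h compound exposure of THP-1 cells; compounds (final up to 57.5 uM) added 1 h before LPS (250 ng/mL) and ATP (1.25 mM) stimulation; lower signal means less secretion.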
# S2 tox – cell viability loss in ATXN counter-screen; S2 cells (HEK-293 line with an ATXN2-luciferase reporter) viability, CellTiter-Fluor protease fluorescence, 24 h; 400,000 compounds, 0.49% hits; Potency, µM (series often up to 56.7 µM), usual class: cytotoxic; AID 651635; also: potency is read from the fitted curve at half-maximal effect; nearly all actives have a fitted effect of over 40% in size
# USP1-UAF1 inh – blocks the human USP1/UAF1 deubiquitinase complex. recombinant USP1/UAF1, Ub-Rhodamine cleavage fluorescence. Potency, µM (titrated, usually from 57.1 µM), for inactives: top-dose activity change, negative = inhibition, hits mostly inhibitors. 390,000 compounds, 0.23% hits. AID 743255; also: potency is read from the fitted curve at half-maximal effect; % is scaled to controls: 0 for no effect and ±100 for the full control effect; nearly all actives have a fitted effect of over 60% in size
# Target sequence (O94782 whole entry, looked up): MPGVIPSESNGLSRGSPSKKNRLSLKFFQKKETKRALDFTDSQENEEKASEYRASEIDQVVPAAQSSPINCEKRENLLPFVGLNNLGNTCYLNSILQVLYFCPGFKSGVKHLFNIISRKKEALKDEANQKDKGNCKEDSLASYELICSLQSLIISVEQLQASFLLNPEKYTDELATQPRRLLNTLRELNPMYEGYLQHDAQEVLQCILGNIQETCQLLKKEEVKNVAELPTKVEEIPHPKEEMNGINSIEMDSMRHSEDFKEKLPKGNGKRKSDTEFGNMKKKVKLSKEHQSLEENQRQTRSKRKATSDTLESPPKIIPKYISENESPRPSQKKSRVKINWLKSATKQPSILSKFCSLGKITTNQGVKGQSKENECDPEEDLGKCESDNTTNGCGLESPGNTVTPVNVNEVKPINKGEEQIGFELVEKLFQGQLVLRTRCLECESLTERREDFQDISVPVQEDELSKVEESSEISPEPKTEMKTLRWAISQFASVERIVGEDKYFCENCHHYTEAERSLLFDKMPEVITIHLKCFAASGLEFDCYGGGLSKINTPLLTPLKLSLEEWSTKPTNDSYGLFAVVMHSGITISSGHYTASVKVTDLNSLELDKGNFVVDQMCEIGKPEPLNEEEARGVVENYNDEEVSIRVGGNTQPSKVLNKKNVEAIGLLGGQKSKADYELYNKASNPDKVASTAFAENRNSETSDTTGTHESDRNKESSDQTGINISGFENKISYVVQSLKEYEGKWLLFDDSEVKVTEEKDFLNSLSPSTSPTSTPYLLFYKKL
#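 In this screen, compounds sit with the deubiquitinase complex (1nM) for 15 min at room temperature before Ub-Rho is added at 150nM final. Fluorescence rise is then followed for 6 reads every 60 seconds.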
# ATXN2 expr inh – ATXN2 expression inhibition. 360,000 compounds, 0.72% hits. HEK-293 ATXN2-luciferase reporter, luminescence, 24 h. AID 1745845. Potency, µM (series often up to 57 µM), for inactives: at the highest dose activity change, negative = inhibition, usual class: inhibitors; also: potency is read from the fitted curve at half-maximal effect; % is scaled to controls: 0 for no effect and ±100 for the full control effect; nearly all actives have a fitted effect of over 55% in size
#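 ATXN2-luciferase reporter cells (luciferase flanked by upstream and downstream ATXN2 gene portions) were treated 24 h at 37 °C with compounds at up to 57 uM. SteadyGlo luminescence gave expression; GF-AFC fluorescence gave viability.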
# Starred values were filed as active, the others as inactive; i = inactive; ? = inconclusive; nt = no result shown; [ ] = remark or other dose. Hits are enriched below; roughly 4.8% of the tested compounds scored in any of these assays. Unless noted, calls follow the shape of the dose curve; as a rule, active = well fitted curve in the direction sought with a large enough effect; inconclusive = small, poorly fitted or top-dose-only effect, or another doubt; inactive = no such curve, though single readings can be large; an effect the other way counts as inactive or inconclusive.
SMILES,USP2a block,IL1B secr inh,S2 tox,USP1-UAF1 inh,ATXN2 expr inh
Cc1ccc(NC(=O)COC(=O)CN2C(=O)NC3(CCCC3)C2=O)cc1Cl,0%,12,i,-22%,-26%
COC(=O)c1cc(C)nc(Nc2nc(C(N)Cc3ccc(F)cc3)cs2)n1 (centres undefined),nt,-10,i,nt,1%
C=CCc1ccccc1OCC(O)CNC(C)C (centres undefined),4%,-70*,i,2%,-13%
COc1ccccc1Nc1nn2c(=O)c3ccc(C(=O)NCCCOC(C)C)cc3nc2s1,nt,nt,i,?,-23%
CCCCc1c(-c2ccccc2OC)ncn1C1CCCC1,nt,-18,nt,nt,?
COc1ccc(Cc2nc3ccccc3n2Cc2ccccc2F)cc1,nt,nt,?,?,-26%
COc1ccc(N2C3=C(CC4=C2CC(C)(C)CC4=O)C(=O)CC(C)(C)C3)cc1,1%,-102*,i,?,16µM*
CN[C@@H](C)C(=O)N[C@H]1CN(C(=O)CC(C)C)CC[C@H]2CC[C@@H](C(=O)NC(c3ccccc3)c3ccccc3)N2C1=O,nt,nt,nt,nt,-3%
CCc1cccc(-n2c(=O)c3cccnc3n2CC(=O)Nc2c(C)cc(C)cc2C)c1,nt,nt,nt,12%,nt
CCN(CC)S(=O)(=O)c1cc(C(=O)Nc2ccccc2[N+](=O)[O-])ccc1Cl,3%,-89*,i,-18%,2%
COc1ccc2c(c1)C(=O)N1[C@H]3c4cc(C)ccc4OC[C@@H]3[C@H](c3ccccc3)[C@]1(C)C(=O)N2,0%,-66*,i,6%,?
COc1ccc(-c2noc(C3CC(=O)N(c4ccccc4)C3)n2)c(OC)c1 (centres undefined),nt,nt,i,-20%,12%
Cc1ccccc1NC1=C/C(=N\S(=O)(=O)c2ccc(C(=O)O)cc2)c2ccccc2C1=O,-3%,-90*,10µM*,1.3µM*,8.9µM*
CC[n+]1c(/C=C/Nc2ccccc2)sc2ccccc21,-3%,-102*,i,0%,-26%
COc1cccc(N(C(=O)c2snc(C(N)=O)c2N)C(C(=O)NCC2CCCO2)c2cccs2)c1 (centres undefined),1%,-3,i,?,8%
O=C(NC(=S)Nc1ccc(CN2CCCCC2)cc1)c1ccco1,-12%,-5,i,-12%,8%
C[C@H](NC(=O)c1[nH]cnc1C(=O)Nc1ccc(Cl)cc1)c1ccccc1,1%,-24,?,-21%,?
Cc1cc2nc(CCN(C(=S)NCC(C)C)C3CCCC3)[nH]c2cc1C,-2%,-66*,?,-13%,?
CCO[C@@H]1OC(C(=O)N2CCN(Cc3ccc4c(c3)OCO4)CC2)=C[C@H](c2ccc(Br)cc2)[C@H]1CCCO,-2%,?,?,-24%,?
COc1ccc(Cc2[nH]n3c(=O)cc(C(C)C)nc3c2-c2ccccc2)cc1,-2%,73,?,-14%,22µM*
O=C(CSc1nnc(-c2ccc(O)cc2)n1Cc1ccccc1)NNC(=O)c1ccc(Br)cc1,-9%,-66*,i,5%,-9%
COC(=O)c1cccc(C(=O)N2CCc3c(cnc(C)c3CNC(=O)c3ccsc3)C2)c1,nt,nt,i,nt,nt
Cc1cc(N2CCOCC2)nc(NCc2ccccc2)n1,-4%,-15,i,11%,-18%
CCCCC(CC)CN=C(N)NC(N)=NCCCCCCN=C(N)NC(N)=NCC(CC)CCCC (centres undefined),?,-104*,13µM*,32µM*,10µM*
C=C(C)[C@@H]1CC[C@]2(C)CC[C@]3(C)[C@H](CC[C@@H]4[C@@]5(C)CC[C@H](O)C(C)(C)[C@H]5CC[C@]43C)[C@@H]12,nt,nt,nt,nt,5%
SMILES,USP2a block,IL1B secr inh,S2 tox,USP1-UAF1 inh,ATXN2 expr inh
c1nc2nc(Nc3ccc(N4CCOCC4)cc3)nc(NC3CCCCC3)c2[nH]1,nt,nt,nt,nt,24µM*
COc1ccc(C(=O)Nc2nc(-c3nnn(-c4ccc(F)cc4F)c3C)ns2)cc1,nt,nt,?,-14%,11µM*
O=C(Nc1ccccc1C(=O)Nc1nnc(C(F)(F)F)s1)c1ccccc1Cl,1%,-73*,?,-3%,13µM*
Cc1ccc(C)c(S(=O)(=O)/N=C2\C=C(NS(=O)(=O)c3ccccc3)C(=O)c3ccccc32)c1,4%,42,i,16µM*,-8%
Cc1ccc(CNC(=O)c2ccc([N+](=O)[O-])o2)cc1,3%,?,?,-15%,1%
CN(C)S(=O)(=O)Oc1cccc(C(=O)Nc2ccc(Cl)cc2)c1,1%,-63*,?,?,42%
Oc1ccc(Nc2nc(Cl)nc(NCc3ccco3)n2)cc1,3%,-109*,i,-1%,21%
COC(=O)c1ccc(NC(=O)N2CCC(CN3CCc4ccccc4C3)CC2)cc1,nt,nt,nt,-19%,nt
Cc1ccc(O)c(-c2cc(-c3ccc(F)cc3)no2)c1,-2%,37,i,-16%,nt
Cc1ccc(CCNC(=O)c2cn(C)c3ccc(S(=O)(=O)N4CCCCC4)cc3c2=O)cc1,nt,nt,i,6%,11%
CC1CN(CC(=O)Nc2cccc(C(=O)Nc3cccc(C(F)(F)F)c3)c2)CC(C)O1 (centres undefined),3%,-1,i,-10%,-15%
O=C(N/N=C/c1sc(N2CCOCC2)nc1-c1ccccc1)c1ccccc1Cl,0%,-57*,nt,-6%,0%
CC(=O)c1cccc(NCC(=O)Nc2cc(S(=O)(=O)N3CCCCC3)ccc2C)c1,0%,-4,?,-4%,-6%
CN(c1ccccc1)S(=O)(=O)c1cccc(NC(=O)c2cc(=O)c3ccccc3o2)c1,2%,-52*,?,-22%,13µM*
O=C(CSc1nc2nn(-c3ccccc3)c(=O)c-2c2n1CCCCC2)Nc1ccc(F)c(F)c1,-1%,-28,i,-15%,-27%
COc1ccc(-c2coc3c(C(=O)NCc4cccs4)cccc23)c(C)c1,nt,-53*,i,nt,0%
COc1ccc(NC(=O)CN2C(=O)CSc3ccc(S(=O)(=O)N(C)C)cc32)cc1OC,nt,nt,i,12%,2%
O=C(CN1C(=O)NC2(CCCC2)C1=O)NC(c1ccccc1)c1ccccc1,1%,-82*,i,-5%,2%
c1ccc(-c2ccccc2OCCCCn2ccnc2)cc1,0%,-58*,i,-8%,-15%
COc1ccc2nc3ccccc3nc2c1N,-1%,-63*,?,?,-18%
CC1(C)CC(=O)c2cc(C(=O)Nc3ccccc3Cl)c(=O)n(-c3ccc(Cl)cc3)c2C1,nt,nt,i,-25%,2%
CC(C)OC(=O)/C(=C\c1ccccc1)NC(=O)c1ccccc1,1%,-2,i,-18%,nt
CCOC(=O)Cn1ccc(NC(=O)c2ccc3c(c2)OCO3)n1,1%,-95*,i,-18%,nt
COc1ccc2c(CNCc3cccs3)c(C(=O)O)n(Cc3cccc(F)c3)c2c1,nt,nt,?,-18%,-7%
CC(C)NC(=O)CSc1nc(Cc2ccccc2)nc2ccccc12,1%,-70*,i,2%,-4%

# High-throughput results: PubChem, National Center for Advancing Translational Sciences (NCATS)
